Sm TGR block = S. mansoni TGR enzyme inhibition; 3% of 360,000 active; purified TGR, DTNB reduction, TNB absorbance 405 nm; AID 485364; Potency, µM (titrated, usually from 114 µM), for inactives: at the top dose activity change, negative = inhibition, most hits filed as inhibitors; also: potency is read from the fitted curve at half-maximal effect; % is scaled to controls: 0 for no effect and ±100 for the full control effect; nearly all actives have a fitted effect of over 60% in size
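Kinetic colorimetric format: TGR-catalysed, NADPH-driven DTNB reduction monitored via TNB absorbance. Enzyme dispensed at 20 nM; compound exposure 15 min at room temperature before reaction start.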
Cycloheximide cs = counter-screen for Shiga toxin inhibitors: cycloheximide protein synthesis inhibition; AID 2314; 12% of 300,000 active; cell reporter, cycloheximide protein synthesis inhibition counterscreen; max response, %; in the data active = max response mostly above about 13%, no sharp cut-off; inactive = mostly below about 14%; also: read at 38.3 µM for the half of the compounds with a filed dose; 0% is about no effect
Pf growth 48h = P. falciparum growth inhibition at 48 hours (one generation) | P. falciparum luciferase growth in erythrocytes, 48 h | Potency, µM (doses to about 28.7 µM), for the others: at the top dose activity change, negative = inhibition, most hits filed as inhibitors | 5.9% of 310,000 active | AID 504832; also: potency is read from the fitted curve at half-maximal effect; % is scaled to controls: 0 for no effect and ±100 for the full control effect
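Cell-based growth assay: transgenic P. falciparum expressing firefly luciferase, cultured in red cells within RPMI 1640 containing 0.5% w/v Albumax, 24 mM bicarbonate and gentamycin. A drop in luciferase activity indicates inhibition.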
Pf growth 96h = inhibits malaria parasite growth, 96 h; P. falciparum luciferase reporter growth, 96 h; Potency, µM (highest dose often 28.7 µM), for inactives: at the top dose activity change, negative = inhibition, usual class: inhibitors; 6.9% of 320,000 active; AID 504834; also: potency is read from the fitted curve at half-maximal effect; % is scaled to controls: 0 for no effect and ±100 for the full control effect
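Plates of compound plus infected erythrocytes (2% hematocrit, 0.05% parasitemia final) incubate 96 hours, 37 C, 5% CO2. Detection reagent added; reduced luminescence from the parasites' luciferase reporter flags inhibition.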
Shiga inhibitor = Shiga toxin inhibition. Vero cells, Shiga toxin protein synthesis inhibition reporter. 9.2% of 290,000 active. inhibition, % at 38.7 µM; in the data active = inhibition mostly above about 28%, no sharp cut-off; inactive = mostly below about 43%; also: 0% is about no effect
NS1 function inh = influenza NS1 inhibition. Potency, µM (series often up to 46.1 µM), for the others: at the top dose activity, positive = more growth. 0.4% of 270,000 active; calls by dose curve; also: potency is read from the fitted curve at half-maximal effect; actives are rising curves; nearly all actives have a fitted effect of over 50% in size
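A cell-based growth assay was used: compounds that relieve NS1-induced slow growth of budding yeast raise OD600. Assay medium was yeast nitrogen base with ammonium sulphate and -URA supplement, pH 6.0, with 2% galactose.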
Active calls of the source: *; ? = inconclusive; / = not tested or not shown; + = active, no number; [ ] = dose if it differs, or a comment. Shown are actives, neighbours in structure and some others; about 21% of the full set was active somewhere. Unless noted, calls follow the shape of the dose curve; as a rule, active = well fitted curve in the direction sought with a large enough effect; inconclusive = small, poorly fitted or top-dose-only effect, or another doubt; inactive = no such curve, though single readings can be large; an effect the other way counts as inactive or inconclusive.

SMILES	Sm TGR block	Cycloheximide cs	Pf growth 48h	Pf growth 96h	Shiga inhibitor	NS1 function inh
CC(/C=N/N1CCN(Cc2ccccc2)CC1)=C\c1ccccc1	5.8%	24.7*	27.7%	?	34.3	/
CN(C)Cc1cc(C(C)(C)C)c(O)c(C(C)(C)C)c1	22.4µM*	8.1	29.2%	1.04µM*	-0.8	-14.0%
O=C(CN1CCCC1)Nc1nc(-c2ccc3c(c2)CCN3C(=O)c2ccccc2F)cs1	-8.5%	20.0*	14.7µM*	?	31.0	2.9%
COc1ccc2cc(C(C)C(=O)N3CCC(C(N)=O)CC3)ccc2c1 (configuration not stated)	1.3%	-1.3	4.2%	23.7%	14.3	-0.4%
CCC1C(=O)CC(c2ccc([N+](=O)[O-])cc2)NC1c1ccc([N+](=O)[O-])cc1 (configuration not stated)	2.4%	1.1	13.1µM*	25.6%	-15.1	-1.9%
O=C(COc1ccccc1)Nc1nc(-c2ccc(S(=O)(=O)N3CCOCC3)cc2)cs1	0.9%	-2.7	?	/	-4.8	2.3%
CN(c1ccc(C(=O)Nc2ccc3c(c2)OCCO3)cc1)S(C)(=O)=O	-17.7%	30.9*	/	179.5%	58.5*	0.1%
Cc1ccc(CCNC(=O)C23CN(Cc4ccccc4)CC2C(c2cccc([N+](=O)[O-])c2)=NO3)cc1 (configuration not stated)	-8.6%	8.0	2.94µM*	?	7.7	12.3%
COc1ccc(CCNC(=O)C2c3ccccc3C(=O)N2Cc2ccccc2)cc1OC (configuration not stated)	1.0%	/	/	/	/	/
CCOC(=O)c1ccc(-c2ccc(CO)o2)cc1	35.5µM*	33.6*	123.7%	100.6%	83.7*	-37.2%
Cc1ccc(NC(=O)CSc2nc3ccccc3c(=O)n2CCCN2CCCCC2)cc1Cl	7.3%	-15.6	-15.1%	?	-13.3	/
N#C/C(=C\c1c(N(Cc2ccccc2)Cc2ccccc2)nc2ccccn2c1=O)C(N)=O	-12.2%	-2.7	4.65µM*	?	-5.9	1.9%
O=C(O)C1C2C=CC(C2)C1C(=O)NCc1ccccc1F (configuration not stated)	6.9%	-0.8	17.7%	?	-4.3	3.2%
CCOc1ccc2nc(N(CCCN(C)C)C(=O)c3ccc(S(=O)(=O)N4CCc5ccccc5C4)cc3)sc2c1	-0.2%	4.1	?	?	29.8	-24.1%
CCOC(=O)N1CCC2(CC1)C(C#N)=C(N)OC1=C2C(=O)CC(C)C1 (configuration not stated)	-32.1%	1.0	-11.5%	6.57µM*	-16.1	0.3%
Cc1oc(C)c2c(=O)ccc3c(c12)OC(N)=C(C#N)C3c1ccccc1 (configuration not stated)	28.2µM*	-2.7	?	74.6%	-5.8	8.1%
COc1ccc(C(C[N+](=O)[O-])c2c(-c3ccccc3)cc3ccccn23)cc1OC (configuration not stated)	7.94µM*	-0.8	?	?	-12.4	-71.1%
Cc1ccc(OC(=O)C2c3ccccc3Oc3ccccc32)cc1C	2.5%	5.0	-11.8%	5.22µM*	9.9	-27.7%
O=C(c1ccco1)N1CCC(c2ccccc2)C1 (configuration not stated)	?	24.2*	79.9%	17.8%	79.2*	-16.0%
COc1ccc(-c2nc(NC(=O)c3n[nH]c(=O)c4ccccc34)sc2C)cc1	-5.5%	-3.1	6.9%	-27.7%	2.1	21.3%
CC(C)Nc1nnc(SCC(=O)Nc2ccc3c(c2)C(=O)c2ccccc2C3=O)s1	-4.5%	40.8*	41.2%	?	70.1*	9.8%
COc1ccc(CCNC(=O)CCNC(=O)N2CC(=O)Nc3ccccc32)cc1OC	-21.0%	1.6	-1.5%	?	-5.8	-10.1%
NC[C@H]1O[C@H](n2cnc3c(N)ncnc32)C[C@@H]1O	/	/	/	/	/	-3.5%
Cc1oc2ncnc(N3CCOCC3)c2c1C(=O)Nc1ccc(Br)cc1F	-8.5%	/	/	/	/	/
COc1cc([N+](=O)[O-])ccc1NC(=O)Cc1ccccc1	/	-4.7	14.0%	26.5%	-1.7	-2.9%
SMILES	Sm TGR block	Cycloheximide cs	Pf growth 48h	Pf growth 96h	Shiga inhibitor	NS1 function inh
CCc1ccc(/C=N/NC(=O)Cc2cccn2C)cc1	?	28.7*	21.6%	0.0%	51.1*	-2.3%
CCn1cc(S(=O)(=O)c2cc(C)cc(C)c2)c(=O)c2cc(F)c(N3CCCCC3)cc21	-3.1%	/	/	/	/	/
O=C(NC(=S)Nc1ccccn1)c1ccco1	24.5%	46.6*	102.6%	106.1%	57.8*	1.1%
O=C(Oc1ccccc1O)c1cccc2ccccc12	/	6.6	12.5%	22.8%	30.0	-37.9%
COc1ccc(OC)c(C2=CC(=O)C[C@H](c3ccc4c(c3)OCO4)C2)c1	-7.9%	/	0.0%	?	/	/
COc1ccc(-c2cc(-c3ccc(Cl)cc3)n[nH]2)c(O)c1	-6.3%	37.0*	?	18.3%	92.5*	-6.6%
O=C(Nc1cccnc1)c1cccc(S(=O)(=O)N2CCCCC2)c1	14.8%	-2.5	-22.3%	-16.5%	-11.7	-2.9%
Cc1ccn2cc(C34CC5CC(CC(C5)C3)C4)nc2c1	3.9%	35.5*	20.3%	?	95.0*	-7.8%
COC(=O)C(C)Sc1nnc(Cc2cc(=O)[nH]c(=O)[nH]2)n1-c1cc(C)ccc1C (configuration not stated)	-3.0%	-2.1	/	2.8%	-7.7	6.2%
Cc1ccc(-c2nc(CS(=O)(=O)CC(=O)N3CCN(C)CC3)c(C)o2)cc1	-20.0%	8.8	6.6%	?	-5.8	3.6%
Cc1ccc(-c2nnc(SCc3ccccc3F)o2)cc1	-1.6%	44.0*	123.0%	131.4%	63.3*	-31.5%
C/C(=N\NC(=O)c1cc(C)nc2ccccc12)c1ccccn1	1.4%	/	3.7µM*	3.29µM*	/	/
O=C(O)c1cc(S(=O)(=O)N2CC=C(c3ccccc3)CC2)ccc1O	-21.4%	/	/	/	/	/
Cc1cc(C)cc(NC2=NC3(CCCCC3)N=C(N)N2)c1	5.0%[11.4 µM]	-3.6	/	1.04µM*	-1.5	?
Cc1cccc(C(=O)Oc2ccc(/C=N/NC(=O)c3ccccc3O)cc2)c1	9.4%	37.6*	?	0.0%	+	-16.0%
CC(C)(C)n1ncc2c(=O)n(CC(=O)NCCc3ccccc3)cnc21	-6.5%	21.4*	34.8%	96.4%	61.5*	-0.8%
C=CCc1c(C)[nH]c(=O)[nH]c1=O	-1.4%	4.0	0.9%	9.3%	-8.0	-3.3%
C=CCOC(=O)C1=C(C)OC(N)=C(C#N)C1c1ccc(OC)c(CSc2ccccn2)c1 (configuration not stated)	-13.0%	1.6	4.8%	4.6%	-8.7	3.2%
N#Cc1cccc(NCC(=O)Nc2cccc(S(=O)(=O)N3CCCCC3)c2)c1	-4.2%	/	13.1µM*	?	/	/
CC(=Nc1ccccc1C)C1=C(O)CSC1=O	-5.3%	1.5	12.0%	/	-6.4	-3.3%
CCOC(=O)C1=C(C)N(c2ccccc2)C(=O)/C1=C\c1cccs1	-4.1%	-1.7	-24.6%	24.7%	2.0	-20.5%
Cc1cc(Cl)c(S(=O)(=O)N2CCN(c3ccc(F)cc3)CC2)cc1OCC(=O)NC1CCCCC1	0.0%	-3.5	/	6.57µM*	-12.1	17.5%
COc1ccc(C(=O)c2c(N)sc3c2CCN(C(=O)OC(C)(C)C)C3)cc1	?	-6.2	13.1µM*	?	-4.2	4.3%
CC(C)(C)[C@H]1C=C(C(=O)NC2CC2)O[C@@H](OCCCCO)C1	3.0%	0.9	-24.8%	?	-13.5	7.4%

Assay outcomes as filed in PubChem BioAssay.
